In PubChem BioAssay (Tox21):
Inconclusive results are not listed. Calls of active or inactive are those of the source. Unless noted, calls follow the shape of the dose curve; as a rule, active = well fitted curve in the direction sought with a large enough effect in the repeat runs; inconclusive = weak or mixed curves; inactive = no such curve, though single readings can be large; an effect the other way counts as inactive or inconclusive.

Key:
[1] = qHTS assay to identify small molecule antagonists of the androgen receptor (AR) signaling pathway using the MDA cell line in the presence of 0.5 nM R1881 - cell viability counter screen (AID 1259242); also: nearly all actives have a fitted effect of over 45% in size
Outline: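 Concentration-response screen of compounds for toxicity in MDA-kb2 reporter cells: 16 hr at 37C with 0.5 nM R1881, endpoint live-cell protease fluorescence measured in the reporter wells.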

[2] = target: Estrogen receptor (Homo sapiens) (UniProt P03372); assay: qHTS assay to identify small molecule antagonists of the estrogen receptor alpha (ER-alpha) signaling pathway using the BG1 cell line in the presence of 0.1 nM 17-beta-estradiol (AID 1259244); also: nearly all actives have a fitted effect of over 50% in size
Outline: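 Compounds were tested against 0.1 nM (final) 17beta-estradiol in VM7Luc4E2 cells, which express full-length ER-alpha and an ERE-luciferase reporter; luminescence was recorded following 22 h exposure.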

[3] = qHTS assay to identify small molecule HDAC inhibitors - cell viability counter screen (AID 1259365); also: series mostly up to about 92 µM; nearly all actives have a fitted effect of over 50% in size
Outline: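 To flag cytotoxic hits, 1,500 wild-type HCT-116 cells per well, plated the day before, receive test compounds for 2hr at 37 C before CellTiter-Glo reagent and a luminescence read.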

[4] = qHTS assay to identify small molecule agonists of the sonic hedgehog signaling (Shh) pathway - cell viability counter screen (AID 1259366); also: nearly all actives have a fitted effect of over 50% in size
Outline: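 Fluorescence from CellTiter-Fluor reports live cells in this counter screen. NIH/3T3-derived Gli1-Luc reporter cells receive test compounds for 24hr at 37C; reagent goes in at 23hr.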

[5] = qHTS assay to identify small molecule agonists of the sonic hedgehog signaling (Shh) pathway (AID 1259368; calls by dose curve;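 also: NIH/3T3-derived 3T3Gli1-Luc cells carrying a stable Gli1-driven firefly luciferase reporter; series mostly up to about 92 µM; nearly all actives have a fitted effect of over 15% in size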)
Outline: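 Hedgehog pathway agonism scored by increased firefly luciferase luminescence in 3T3Gli1-Luc cells treated 24 hr at 37 C; detection used a 30 min room-temperature reagent incubation.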

[6] = qHTS assay to identify small molecule antagonists of the sonic hedgehog signaling (Shh) pathway (AID 1259369; calls by dose curve; also: nearly all actives have a fitted effect of over 45% in size)
Outline: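 NIH/3T3 stable Gli1-Luc clone, 2,000 cells/well, 4hr settle; cpd + conditioned medium 24hr; Luc reagent 30min RT; luminescence.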

[7] = qHTS assay to identify small molecule agonists of the androgen receptor (AR) signaling pathway in the presence of an antagonist - cell viability counter screen (AID 1259379);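 also: MDA-kb2 human breast cancer cells carrying an MMTV luciferase reporter; series mostly up to about 92 µM; nearly all actives have a fitted effect of over 25% in size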
Outline: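 MDA-kb2 viability measured by CellTiter-Fluor fluorescence in the same wells as the luciferase signal; nilutamide 3.0uM final; 15-point compound titration; 16 hr at 37C.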

[8] = qHTS assay to identify small molecule agonists of the estrogen receptor beta (ER-beta) signaling pathway - cell viability counter screen (AID 1259380); also: nearly all actives have a fitted effect of over 30% in size
Outline: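 Measured: luminescence from CellTiter-Glo after 30 min at room temperature, added to wells already read for the LiveBLAzer FRET reporter (2 hr substrate); ER-beta-UAS-bla HEK293T cells had 16 hr compound treatment at 37C, 5% CO2.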

[9] = qHTS assay to identify small molecule antagonists of the estrogen receptor beta (ER-beta) signaling pathway - cell viability counter screen (AID 1259382); also: series mostly up to about 92 µM; nearly all actives have a fitted effect of over 55% in size
Outline: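 Readout: luminescence, CellTiter-Glo, same wells as bla assay. System: ER-beta-UAS-bla GripTite HEK293T, 2% charcoal-stripped FBS. Exposure: compounds plus 1nM 17-beta-estradiol, 16 hr, 37C.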

[10] = target: Estrogen receptor (Homo sapiens) (UniProt P03372); assay: qHTS assay to identify small molecule agonists of the estrogen receptor alpha (ER-alpha) signaling pathway in the presence of an antagonist (AID 1259383; calls by dose curve; also: top concentration of the series differs between compounds; nearly all actives have a fitted effect of over 15% in size)
Outline: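 Quantitative HTS confirmation: compounds titrated at 15 concentrations onto estrogen-deprived VM7Luc4E2 cells carrying a four-ERE luciferase construct, with ICI-182,780 present at 10.0nM final. Signal is luminescence after 22hr exposure.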

[11] = qHTS assay to identify small molecule agonists or antagonists of the thyroid stimulating hormone receptor (TSHR) signaling pathway - wild type cell line counter screen (AID 1259384; calls by dose curve)
Outline: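 Wild-type HEK293 cells were plated 18 h at 37 C/5% CO2, pin-dosed with compound plus Ro20-1724 medium, held 30 min at room temperature, then given cAMP-d2 and anti-cAMP-cryptate; fluorescence was read after 1 h. Fifteen concentrations, triplicate.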

[12] = qHTS assay to identify small molecule agonists of the estrogen receptor alpha (ER-alpha) signaling pathway in the presence of an antagonist - cell viability counter screen (AID 1259386);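 also: series mostly up to about 92 µM; cells exposed to compounds for 22 h at 37 °C before the viability read; nearly all actives have a fitted effect of over 30% in size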
Outline: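 The test measures whether compounds kill ER-alpha reporter cells (VM7Luc4E2) under antagonist co-treatment (ICI-182,780, 10.0nM). Fluorescence from CellTiter-Fluor is read after a 22hr exposure.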

[13] = qHTS assay to identify small molecule phospholipidosis (PLD) inducers (AID 1259344; active = well fitted curve in the direction sought with a large enough effect; an effect the other way counts as inactive or inconclusive)
Outline: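 After 4 h attachment on collagen I, HepG2 cells were dosed with compound alongside LipidTOX Red, kept 24 h at 37 C, fixed, and imaged for lamellar phospholipid pits.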

[14] = target: Estrogen receptor beta (Homo sapiens) (UniProt Q92731); assay: qHTS assay to identify small molecule agonists of the estrogen receptor beta (ER-beta) signaling pathway (AID 1259377; active = well fitted activation curve with a large enough effect in the signal ratio in the repeat runs, not every such curve was filed as active; the % refers to the signal ratio)
Outline: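 Screening used GripTite ER-beta-UAS-bla cells held in 2% charcoal-stripped FBS medium. After overnight (16 hr) compound incubation at 37C, beta-lactamase activity was detected with a FRET substrate by fluorescence.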

[15] = target: Estrogen receptor beta (Homo sapiens) (UniProt Q92731); assay: qHTS assay to identify small molecule antagonists of the estrogen receptor beta (ER-beta) signaling pathway (AID 1259378; active = well fitted inhibition curve with a large enough effect in the signal ratio in the repeat runs, not every such curve was filed as active; the % refers to the signal ratio)
Outline: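 ER-beta-UAS-bla HEK293T (GripTite) cells in 2% charcoal-stripped FBS medium were preincubated 6 hr at 37C, dosed with compound, then stimulated with 1 nM E2 (final) for 16 hr; beta-lactamase reporter read by B/G FRET fluorescence after 2 hr substrate loading.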

[16] = target: Thyrotropin receptor (Homo sapiens) (UniProt P16473); assay: qHTS assay to identify small molecule antagonists of the thyroid stimulating hormone receptor (TSHR) signaling pathway (AID 1259385; calls by dose curve; also: nearly all actives have a fitted effect of over 20% in size)
Outline: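 TSHR-HEK293 cells were plated and held 18 h at 37C/5% CO2, then given compound plus Ro20-1724 and stimulated with TSH at 1.5 ng/mL final. After 30 min at room temperature, cAMP was detected with cAMP-d2/anti-cAMP-cryptate (1 h) by fluorescence.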

[17] = qHTS assay to identify small molecule HDAC inhibitors (AID 1259364);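 also: wild-type HCT-116 cells with endogenous class I/II HDAC activity; top concentration of the series differs between compounds; nearly all actives have a fitted effect of over 45% in size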
Outline: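 Screening used wild-type human colon HCT-116 cells incubated overnight, dosed with compounds for 2 hours, and assayed with a homogeneous luminogenic HDAC I/II reagent for 30 minutes at room temperature.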

[18] = qHTS assay to identify small molecule antagonists of the sonic hedgehog signaling (Shh) pathway - cell viability counter screen (AID 1259367); also: nearly all actives have a fitted effect of over 55% in size
Outline: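 Conditioned medium drove Shh signaling in 3T3 Gli1-Luc cells exposed to compounds at 37C and 5% CO2. Viability was determined from CellTiter-Fluor fluorescence, with reagent incubated 1 hr after 23 hr of treatment.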

[19] = target: Androgen receptor (Homo sapiens) (UniProt P10275); assay: qHTS assay to identify small molecule agonists of the androgen receptor (AR) signaling pathway in the presence of an antagonist (AID 1259381; calls by dose curve; also: nearly all actives have a fitted effect of over 15% in size)
Outline: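 Luminescent ONE-Glo read, 30min at room temperature, follows 16hr compound exposure (15 concentrations) of MDA-kb2 cells at 37C, 0% CO2, with nilutamide added at 3.0uM final.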

Measured: Potency

Sequence of Estrogen receptor (Homo sapiens) (P03372 whole entry, looked up): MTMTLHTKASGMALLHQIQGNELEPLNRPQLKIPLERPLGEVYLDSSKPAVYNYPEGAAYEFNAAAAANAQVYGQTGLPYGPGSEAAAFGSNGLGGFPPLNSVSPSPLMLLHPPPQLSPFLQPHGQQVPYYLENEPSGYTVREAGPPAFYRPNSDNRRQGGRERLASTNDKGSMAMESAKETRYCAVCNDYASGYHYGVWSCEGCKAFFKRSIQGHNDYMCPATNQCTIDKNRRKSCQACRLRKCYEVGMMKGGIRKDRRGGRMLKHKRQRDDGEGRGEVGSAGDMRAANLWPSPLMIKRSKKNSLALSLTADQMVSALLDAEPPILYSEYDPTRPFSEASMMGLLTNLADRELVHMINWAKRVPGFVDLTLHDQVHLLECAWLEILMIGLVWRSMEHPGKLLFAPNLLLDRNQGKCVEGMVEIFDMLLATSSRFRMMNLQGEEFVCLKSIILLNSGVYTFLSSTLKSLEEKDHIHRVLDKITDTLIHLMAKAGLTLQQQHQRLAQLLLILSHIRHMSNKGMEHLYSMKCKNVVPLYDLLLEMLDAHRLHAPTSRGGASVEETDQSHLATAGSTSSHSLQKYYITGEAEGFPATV
Sequence of Estrogen receptor beta (Homo sapiens) (Q92731 whole entry, looked up): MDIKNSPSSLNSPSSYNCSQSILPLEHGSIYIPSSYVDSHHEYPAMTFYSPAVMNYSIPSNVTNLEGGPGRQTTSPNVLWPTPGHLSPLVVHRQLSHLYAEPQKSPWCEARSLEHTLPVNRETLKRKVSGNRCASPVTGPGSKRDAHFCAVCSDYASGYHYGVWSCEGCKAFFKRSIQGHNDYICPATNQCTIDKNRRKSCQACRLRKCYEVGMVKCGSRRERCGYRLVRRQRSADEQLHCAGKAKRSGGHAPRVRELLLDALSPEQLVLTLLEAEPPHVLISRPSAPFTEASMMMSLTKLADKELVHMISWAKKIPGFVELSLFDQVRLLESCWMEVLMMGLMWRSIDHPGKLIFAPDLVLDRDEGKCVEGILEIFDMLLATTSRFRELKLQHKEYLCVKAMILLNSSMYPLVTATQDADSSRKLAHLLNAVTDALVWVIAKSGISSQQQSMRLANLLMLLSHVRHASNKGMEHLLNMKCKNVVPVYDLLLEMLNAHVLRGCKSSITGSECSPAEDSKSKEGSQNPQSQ
Sequence of Thyrotropin receptor (Homo sapiens) (P16473 whole entry, looked up): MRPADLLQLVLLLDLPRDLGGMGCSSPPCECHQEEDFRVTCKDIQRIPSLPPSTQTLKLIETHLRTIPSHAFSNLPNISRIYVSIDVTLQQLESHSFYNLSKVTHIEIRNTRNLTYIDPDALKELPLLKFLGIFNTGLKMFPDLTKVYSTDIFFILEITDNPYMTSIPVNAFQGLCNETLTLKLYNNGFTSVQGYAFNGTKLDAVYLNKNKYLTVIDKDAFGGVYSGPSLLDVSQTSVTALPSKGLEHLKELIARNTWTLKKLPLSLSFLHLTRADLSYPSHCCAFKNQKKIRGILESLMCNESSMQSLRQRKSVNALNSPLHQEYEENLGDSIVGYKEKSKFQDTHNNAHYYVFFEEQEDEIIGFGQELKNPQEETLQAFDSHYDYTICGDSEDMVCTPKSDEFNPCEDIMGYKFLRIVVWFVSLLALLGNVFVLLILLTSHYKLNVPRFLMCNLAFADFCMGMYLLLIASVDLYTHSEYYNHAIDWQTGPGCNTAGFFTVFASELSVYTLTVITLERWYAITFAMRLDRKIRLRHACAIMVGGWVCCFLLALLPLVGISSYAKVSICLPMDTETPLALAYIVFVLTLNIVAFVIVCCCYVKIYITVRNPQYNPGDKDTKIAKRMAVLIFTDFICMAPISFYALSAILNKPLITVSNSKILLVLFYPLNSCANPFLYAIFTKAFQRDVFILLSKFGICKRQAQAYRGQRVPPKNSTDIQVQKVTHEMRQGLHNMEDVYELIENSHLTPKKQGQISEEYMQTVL
Sequence of Androgen receptor (Homo sapiens) (P10275 whole entry, looked up): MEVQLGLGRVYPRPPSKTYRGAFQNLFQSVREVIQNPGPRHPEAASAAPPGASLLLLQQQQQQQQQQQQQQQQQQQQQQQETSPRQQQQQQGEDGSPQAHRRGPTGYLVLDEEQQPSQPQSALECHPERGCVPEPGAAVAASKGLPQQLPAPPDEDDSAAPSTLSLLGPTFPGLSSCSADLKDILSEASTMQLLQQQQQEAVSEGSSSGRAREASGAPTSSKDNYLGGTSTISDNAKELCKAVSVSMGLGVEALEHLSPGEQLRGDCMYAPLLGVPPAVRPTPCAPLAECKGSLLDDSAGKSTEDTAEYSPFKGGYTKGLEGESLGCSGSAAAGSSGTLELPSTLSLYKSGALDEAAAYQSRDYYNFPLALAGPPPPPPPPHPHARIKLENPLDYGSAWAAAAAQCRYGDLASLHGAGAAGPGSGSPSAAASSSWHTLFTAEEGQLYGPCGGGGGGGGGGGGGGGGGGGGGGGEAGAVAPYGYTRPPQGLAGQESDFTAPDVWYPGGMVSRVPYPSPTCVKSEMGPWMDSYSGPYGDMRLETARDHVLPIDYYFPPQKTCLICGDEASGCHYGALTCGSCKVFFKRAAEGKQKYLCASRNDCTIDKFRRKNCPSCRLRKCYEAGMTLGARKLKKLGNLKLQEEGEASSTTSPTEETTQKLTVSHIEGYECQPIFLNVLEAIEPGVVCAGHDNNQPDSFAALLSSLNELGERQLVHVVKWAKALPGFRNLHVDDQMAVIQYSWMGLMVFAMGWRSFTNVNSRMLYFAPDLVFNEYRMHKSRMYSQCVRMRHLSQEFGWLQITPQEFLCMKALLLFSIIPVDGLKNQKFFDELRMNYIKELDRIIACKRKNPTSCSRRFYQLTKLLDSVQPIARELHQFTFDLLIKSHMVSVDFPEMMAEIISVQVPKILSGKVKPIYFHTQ

C[N+](=O)[O-]
not listed: [13] | [14] | [15] | [16] | [17] | [18] | [19]
inactive: all other assays above

OC(c1ccccc1)(c1ccccc1)C1CCNCC1
not listed: [2] | [4] | [6] | [10] | [17] | [18] | [19]
inactive: all other assays above

O=C(CCCN1CCC(n2c(=O)[nH]c3ccccc32)CC1)c1ccc(F)cc1
not listed: [2] | [6] | [7] | [8] | [12] | [14] | [15] | [16]
inactive: all other assays above

Nc1n[nH]c(N)n1
not listed: [2] | [7] | [10] | [13] | [19]
inactive: all other assays above

O=C(Cc1ccccc1)OCc1ccccc1
not listed: [8] | [12] | [13] | [17] | [19]
inactive: all other assays above

CC1=NNC(=O)N(/N=C/c2cccnc2)C1
not listed: [2] | [10] | [12] | [13] | [14] | [19]
inactive: all other assays above

C[C@]12CC[C@H]3[C@@H](CC=C4C[C@@H](O)CC[C@@]43C)[C@@H]1CC[C@@H]2O
not listed: [2] | [8] | [10] | [11] | [16] | [19]
inactive: all other assays above

C=CC1CC=CCC1 (centres undefined)
not listed: [12] | [13] | [17] | [19]
inactive: all other assays above

CN(N=O)C(N)=O
not listed: [2] | [10] | [11] | [13] | [16] | [19]
inactive: all other assays above

CCN(CC)c1nc(C)cc(OP(=S)(OC)OC)n1
not listed: [6] | [8] | [11] | [13] | [18] | [19]
inactive: all other assays above

OCCSCSCCO
not listed: [12] | [13] | [17] | [19]
inactive: all other assays above

CN/C(=N\[N+](=O)[O-])NCC1CCOC1 (centres undefined)
not listed: [2] | [10] | [13] | [19]
inactive: all other assays above

CC(C)COP(=O)(OCC(C)C)OCC(C)C
not listed: [2] | [10] | [13] | [19]
inactive: all other assays above

CC(C)CC(N(C)C)C1(c2ccc(Cl)cc2)CCC1 (centres undefined)
not listed: [2] | [8] | [10] | [16] | [19]
inactive: all other assays above

ClCCOCOCCCl
not listed: [2] | [10] | [13] | [19]
inactive: all other assays above

CN1CCN(C(=O)O[C@H]2c3nccnc3C(=O)N2c2ccc(Cl)cn2)CC1
not listed: [2] | [10] | [17] | [19]
inactive: all other assays above
